Our source for the outcome and AC50 values is PubChem BioAssay (EPA / NIEHS).

Results filed as inconclusive are left out. The source made the active and inactive calls. Rule for the calls, unless noted: active = hit-call score of the fitted dose curve at least 0.9, where 1 is the maximum; inactive = score below 0.9.

In general, AC50 refers to the midpoint of the concentration-response curve, whichever way the signal moves.

Assay [1] in a line: ATG_Sox_CIS: Attagene CIS-FACTORIAL HepG2 Assay for human SRY-box transcription factor (SOX) (AID 2282960). Particulars: HepG2 Attagene cis-factorial SOX reporter, mRNA; actives raise or lower the signal. An outline of the steps: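 Fluorescence-labelled cDNA fragments from reporter transcripts, sized by CE, give the signal. Cells: HepG2, transiently transfected with cis-regulated reporter units. Exposure 24 h; DMSO negative control; bidirectional curve fitting.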

The target of assay [2] is Transcription factor Sp1 (Homo sapiens) (UniProt P08047). In words: ATG_Sp1_CIS: Attagene CIS-FACTORIAL HepG2 Assay for human Specificity Protein 1 (Sp1) (AID 2282961). Conditions: HepG2 Sp1 cis-reporter transcription, actives raise or lower the signal. An outline of the steps: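 Chemicals are dosed onto HepG2 cells transfected with multiple cis-promoter reporter constructs, and after 24 h reporter RNA is reverse-transcribed, PCR-amplified and resolved by capillary electrophoresis for fluorescence quantitation; activity is scored up or down against DMSO.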
Sequence of Transcription factor Sp1 (Homo sapiens) (P08047 whole entry, looked up): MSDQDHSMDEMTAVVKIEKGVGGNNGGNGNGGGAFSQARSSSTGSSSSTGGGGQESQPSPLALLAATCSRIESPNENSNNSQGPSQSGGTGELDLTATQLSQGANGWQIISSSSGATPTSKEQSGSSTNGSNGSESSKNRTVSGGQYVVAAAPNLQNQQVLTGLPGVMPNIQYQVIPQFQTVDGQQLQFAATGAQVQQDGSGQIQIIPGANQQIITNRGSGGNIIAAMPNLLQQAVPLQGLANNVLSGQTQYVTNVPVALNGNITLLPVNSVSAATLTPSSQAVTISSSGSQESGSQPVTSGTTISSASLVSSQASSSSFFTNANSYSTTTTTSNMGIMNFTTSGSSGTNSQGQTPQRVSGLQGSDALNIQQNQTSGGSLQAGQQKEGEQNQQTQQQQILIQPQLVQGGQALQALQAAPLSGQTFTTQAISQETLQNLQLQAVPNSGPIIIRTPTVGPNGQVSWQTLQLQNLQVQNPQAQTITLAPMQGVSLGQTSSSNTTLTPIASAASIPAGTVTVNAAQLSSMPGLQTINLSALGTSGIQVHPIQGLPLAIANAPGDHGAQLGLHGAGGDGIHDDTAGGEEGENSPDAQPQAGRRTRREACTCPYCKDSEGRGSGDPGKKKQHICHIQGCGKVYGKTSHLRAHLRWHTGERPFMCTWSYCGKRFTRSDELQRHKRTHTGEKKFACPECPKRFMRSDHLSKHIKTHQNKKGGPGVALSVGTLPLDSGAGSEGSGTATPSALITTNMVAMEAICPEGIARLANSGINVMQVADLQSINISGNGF

A short description of assay [3]: ATG_SREBP_CIS: Attagene CIS-FACTORIAL HepG2 Assay for human Sterol Regulatory Element Binding (SREBP) (AID 2282962). Conditions: HepG2 Attagene cis-factorial SREBP reporter, mRNA; actives raise or lower the signal. An outline of the steps:
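HepG2 cells transiently transfected with multiplexed cis-element reporter units report endogenous transcription factor activity. After 24 h of chemical exposure, reporter mRNA was quantified by RT-PCR, 6-FAM labelling, HpaI digestion and capillary electrophoresis; bidirectional fits used DMSO as baseline.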

Assay [4] is described as follows: ATG_TA_CIS: Attagene CIS-FACTORIAL HepG2 Assay for human TA Basal Promoter (AID 2282964). Particulars: HepG2 Attagene CIS-factorial TA basal promoter reporter; actives raise or lower the signal. An outline of the steps: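 Transfected HepG2, 24 h compound exposure; RNA → RT-PCR → FAM primer extension → HpaI cut → CE fluorescence. Gain/loss-of-signal fitted against DMSO negative control. Background-control readout.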

A short description of assay [5]: ATG_TCF_b_cat_CIS: Attagene CIS-FACTORIAL HepG2 Assay for human T-Cell-Factor with beta-catenin (TCF/b-cat) (AID 2282965). Particulars: HepG2 TCF/beta-catenin cis-reporter transcription, actives raise or lower the signal. An outline of the steps:
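Cells of the HepG2 line carry transiently transfected reporter units whose promoters respond to endogenous factors. Twenty-four hours post-dosing, reporter mRNA induction is measured by fluorescent RT-PCR and capillary electrophoresis, with DMSO as baseline.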

Assay [6] is described as follows: ATG_TAL_CIS: Attagene CIS-FACTORIAL HepG2 Assay for human TAL Basal Promoter (AID 2282966).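 Note: background control endpoint measuring basal TAL promoter reporter mRNA not a specific factor.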 Particulars: HepG2 Attagene cis-factorial TAL promoter reporter; actives raise or lower the signal. A digest of the protocol:
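In this cell-based multiplex, HepG2 liver cells bearing cis-promoter reporter constructs are dosed for 24 hours. Total RNA is reverse-transcribed and amplified, labelled fragments are sized by capillary electrophoresis, and signal changes are fitted bidirectionally versus DMSO.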

Assay [7] is described as follows: ATG_TGFb_CIS: Attagene CIS-FACTORIAL HepG2 Assay for human Transforming Growth Factor (TGF) (AID 2282967). Particulars: HepG2 Attagene CIS TGFb reporter, mRNA transcription; actives raise or lower the signal. An outline of the steps:
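Readout: fluorescently labeled reporter cDNA fragments resolved by capillary electrophoresis after RT-PCR. Transfected HepG2 cells dosed for 24 h; endogenous TF activity at TGFB1-linked cis element; gain or loss fitted relative to DMSO.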

Assay [8] can be described thus: ATG_VDRE_CIS: Attagene CIS-FACTORIAL HepG2 Assay for human Vitamin D Receptor Element (VDRE) (AID 2282968). Conditions: HepG2 VDRE cis-reporter transcription, actives raise or lower the signal. An outline of the steps:
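Cell-based multiplexed reporter format in human liver HepG2 cells, 24 h post-dose. Fluorescence from capillary electrophoresis of reporter cDNA gives the signal, with DMSO as negative control and baseline.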

Assay [9] has as its target X-box-binding protein 1 (Homo sapiens) (UniProt P17861). In words: ATG_Xbp1_CIS: Attagene CIS-FACTORIAL HepG2 Assay for human X-box Binding Protein 1 (XBP1) (AID 2282972). Particulars: HepG2 XBP1 cis-element reporter, Attagene multiplex; actives raise or lower the signal. An outline of the steps:
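HepG2 cells transiently transfected with cis-regulated multiple reporter transcription units; endogenous transcription factor activity measured 24 hours after chemical dosing. Reporter mRNA quantified by RT-PCR, 6-FAM primer extension, HpaI digestion and capillary electrophoresis; bidirectional fitting versus DMSO.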

Assay [10] is described as follows: ATG_M_19_TRANS: Attagene TRANS-FACTORIAL HepG2 Assay for M19 Transcription Factor (Internal Marker) (AID 2282974; active = hit-call score of the fitted dose curve at least 0.9, where 1 is the maximum). Conditions: HepG2 Attagene TRANS-FACTORIAL M19 internal marker reporter. A digest of the protocol:
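Multiplexed TRANS format: HepG2 liver cells bearing transient GAL4-UAS reporter units, chemical treatment 24 h, reporter transcripts quantified by RT-PCR plus capillary electrophoresis. DMSO defines baseline.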

The nature of assay [11]: ATG_GAL4_TRANS: Attagene TRANS-FACTORIAL HepG2 Assay for GAL4 (Internal Marker) (AID 2282976; active = hit-call score of the fitted dose curve at least 0.9, where 1 is the maximum). Particulars: HepG2 Attagene TRANS GAL4 internal marker reporter. An outline of the steps:
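RT-PCR/capillary electrophoresis readout of reporter mRNA. HepG2, transient MRTU transfection (GAL4-UAS reporters), 24 h compound exposure. Background-control endpoint, positive direction vs DMSO baseline.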

Assay [12] has as its target Oxysterols receptor LXR-beta (Homo sapiens) (UniProt P55055). In words: ATG_LXRb_TRANS: Attagene TRANS-FACTORIAL HepG2 Assay for human Liver X Receptor beta (LXRb) (AID 2282981; active = hit-call score of the fitted dose curve at least 0.9, where 1 is the maximum). Particulars: HepG2 Attagene TRANS GAL4-LXRb reporter, mRNA. An outline of the steps: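 Gain-of-signal mRNA reporter endpoint, DMSO as negative control. Transiently transfected HepG2 cells carrying the NR-Gal4 chimera and GAL4-UAS reporter units were treated 24 h; transcripts quantified by RT-PCR and capillary electrophoresis fluorescence.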

Assay [13] has as its target Nuclear receptor subfamily 1 group I member 3 (Homo sapiens) (UniProt Q14994). In words: ATG_CAR_TRANS: Attagene TRANS-FACTORIAL HepG2 Assay for human Constitutive Androstane Receptor (CAR) (AID 2282969; active = hit-call score of the fitted dose curve at least 0.9, where 1 is the maximum;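 note: activators raise reporter mRNA above DMSO so AC50 marks induction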). Conditions: HepG2 Attagene TRANS-FACTORIAL CAR reporter. An outline of the steps: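 HepG2 cells transiently transfected with GAL4-UAS reporter units; TRANS format reads activity of exogenous chimeric NR-Gal4 protein. After 24 h dosing, reporter mRNA quantified by RT-PCR, 6-FAM labelling and capillary electrophoresis; gain of signal fitted against DMSO.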

The target in assay [14] is Estrogen receptor (Homo sapiens) (UniProt P03372). In words: ATG_ERa_TRANS: Attagene TRANS-FACTORIAL HepG2 Assay for human Estrogen Receptor alpha (ERa) (AID 2282970; active = hit-call score of the fitted dose curve at least 0.9, where 1 is the maximum). Conditions: HepG2 Attagene TRANS ERa GAL4 reporter, mRNA. An outline of the steps: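 After 24 h of compound treatment, RNA from HepG2 cells bearing transfected GAL4-UAS reporter constructs is converted to cDNA, amplified and fluorescently labelled. Capillary electrophoresis resolves the ERa-linked reporter; DMSO serves as negative control.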
Sequence of Estrogen receptor (Homo sapiens) (P03372 whole entry, looked up, the tested form may be a part): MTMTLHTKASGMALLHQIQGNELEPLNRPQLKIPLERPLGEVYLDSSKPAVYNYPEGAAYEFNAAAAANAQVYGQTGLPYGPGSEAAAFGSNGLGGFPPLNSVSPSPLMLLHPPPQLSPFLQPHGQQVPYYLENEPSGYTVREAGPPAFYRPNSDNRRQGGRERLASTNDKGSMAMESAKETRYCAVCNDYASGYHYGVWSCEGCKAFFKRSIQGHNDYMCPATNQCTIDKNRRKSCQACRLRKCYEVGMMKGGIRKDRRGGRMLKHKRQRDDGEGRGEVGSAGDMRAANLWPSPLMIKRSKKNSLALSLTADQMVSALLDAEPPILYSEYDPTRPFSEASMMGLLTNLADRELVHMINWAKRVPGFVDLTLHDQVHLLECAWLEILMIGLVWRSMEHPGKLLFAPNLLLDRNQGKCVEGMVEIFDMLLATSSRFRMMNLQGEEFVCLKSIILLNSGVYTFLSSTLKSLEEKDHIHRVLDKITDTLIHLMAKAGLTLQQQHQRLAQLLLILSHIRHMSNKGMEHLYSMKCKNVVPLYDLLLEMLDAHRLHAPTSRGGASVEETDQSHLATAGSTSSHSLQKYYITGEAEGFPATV

The target of assay [15] is Steroid hormone receptor ERR1 (Homo sapiens) (UniProt P11474). In words: ATG_ERRa_TRANS: Attagene TRANS-FACTORIAL HepG2 Assay for human Estrogen-Related Receptor alpha (ERRa) (AID 2282971; active = hit-call score of the fitted dose curve at least 0.9, where 1 is the maximum). Particulars: HepG2 Attagene TRANS reporter, ERRa transactivation. A digest of the protocol: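 Transfected HepG2, 24 h dosing, ERRa-Gal4 chimera driving GAL4-UAS reporter. Readout: reporter mRNA via RT-PCR plus capillary electrophoresis (fluorescence). Positive direction vs DMSO control.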
Sequence of Steroid hormone receptor ERR1 (Homo sapiens) (P11474 whole entry, looked up, the tested form may be a part): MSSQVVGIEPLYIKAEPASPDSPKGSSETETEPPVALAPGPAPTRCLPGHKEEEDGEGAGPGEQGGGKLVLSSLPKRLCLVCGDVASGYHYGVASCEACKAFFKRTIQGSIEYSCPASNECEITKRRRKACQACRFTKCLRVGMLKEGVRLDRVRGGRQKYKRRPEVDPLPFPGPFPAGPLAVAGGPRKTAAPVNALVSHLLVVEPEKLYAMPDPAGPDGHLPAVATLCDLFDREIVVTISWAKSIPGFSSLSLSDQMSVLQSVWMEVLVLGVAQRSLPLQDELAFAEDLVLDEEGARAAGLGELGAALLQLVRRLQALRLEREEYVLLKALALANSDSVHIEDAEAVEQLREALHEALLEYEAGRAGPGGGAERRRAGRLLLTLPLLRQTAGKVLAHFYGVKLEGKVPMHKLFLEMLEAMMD

For assay [16], the target named is Oxysterols receptor LXR-alpha (Homo sapiens) (UniProt Q13133). In words: ATG_LXRa_TRANS: Attagene TRANS-FACTORIAL HepG2 Assay for human Liver X Receptor alpha (LXRa) (AID 2282980; active = hit-call score of the fitted dose curve at least 0.9, where 1 is the maximum). Conditions: HepG2 Attagene TRANS reporter, LXRa transactivation. A digest of the protocol:
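Read-out: reporter transcript levels by RT-PCR plus capillary electrophoresis, fluorescence intensity. Transiently transfected HepG2, exogenous NR-GAL4 chimera, GAL4-UAS reporters; 24 h compound exposure. Activity = increase over DMSO negative control.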

The target of assay [17] is Androgen receptor (Homo sapiens) (UniProt P10275). In words: ATG_AR_TRANS: Attagene TRANS-FACTORIAL HepG2 Assay for human Androgen Receptor (AR) (AID 2282973; active = hit-call score of the fitted dose curve at least 0.9, where 1 is the maximum). Particulars: HepG2 Attagene TRANS-FACTORIAL AR reporter transcription. An outline of the steps: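 Readout is reporter transcript abundance, quantified by fluorescent RT-PCR products separated on capillary electrophoresis. Human HepG2 liver cells carried transiently transfected NR-Gal4 chimera plus GAL4-UAS reporter constructs and were dosed for 24 h; activity scored upward versus DMSO.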
Sequence of Androgen receptor (Homo sapiens) (P10275 whole entry, looked up, the tested form may be a part): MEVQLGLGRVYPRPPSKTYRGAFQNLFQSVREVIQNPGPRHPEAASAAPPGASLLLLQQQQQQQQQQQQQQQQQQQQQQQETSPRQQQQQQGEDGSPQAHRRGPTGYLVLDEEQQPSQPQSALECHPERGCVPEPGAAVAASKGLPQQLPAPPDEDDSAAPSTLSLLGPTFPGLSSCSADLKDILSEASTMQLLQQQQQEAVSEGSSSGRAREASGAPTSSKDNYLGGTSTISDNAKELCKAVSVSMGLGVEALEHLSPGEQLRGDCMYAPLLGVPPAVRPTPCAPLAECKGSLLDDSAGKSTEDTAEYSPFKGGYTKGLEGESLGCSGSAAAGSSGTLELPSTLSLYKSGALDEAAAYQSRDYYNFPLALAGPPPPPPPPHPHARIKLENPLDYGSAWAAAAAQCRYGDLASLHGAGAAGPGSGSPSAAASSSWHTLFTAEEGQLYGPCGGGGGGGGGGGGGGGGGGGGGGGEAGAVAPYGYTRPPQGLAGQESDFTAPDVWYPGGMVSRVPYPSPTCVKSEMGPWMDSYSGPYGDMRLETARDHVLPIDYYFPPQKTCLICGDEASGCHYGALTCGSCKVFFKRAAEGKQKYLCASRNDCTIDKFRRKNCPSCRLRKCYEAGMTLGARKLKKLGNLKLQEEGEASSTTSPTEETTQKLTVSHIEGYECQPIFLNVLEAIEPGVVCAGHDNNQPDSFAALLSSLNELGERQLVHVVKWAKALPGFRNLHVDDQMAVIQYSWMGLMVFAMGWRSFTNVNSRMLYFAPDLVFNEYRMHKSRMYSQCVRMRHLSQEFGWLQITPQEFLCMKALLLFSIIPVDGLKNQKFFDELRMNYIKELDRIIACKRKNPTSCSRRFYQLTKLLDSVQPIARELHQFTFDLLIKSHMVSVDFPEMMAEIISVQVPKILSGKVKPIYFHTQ

Assay [18] concerns the target Glucocorticoid receptor (Homo sapiens) (UniProt P04150). In words: ATG_GR_TRANS: Attagene TRANS-FACTORIAL HepG2 Assay for human Glucocorticoid Receptor (GR) (AID 2282978; active = hit-call score of the fitted dose curve at least 0.9, where 1 is the maximum;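 note: activators score as hits since higher reporter transcript over DMSO is fitted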). Conditions: HepG2 Attagene TRANS GR reporter, mRNA transcription. An outline of the steps: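 Transiently transfected HepG2 cells express chimeric NR-GAL4 proteins acting on GAL4-UAS reporter units. Compounds are applied for 24 h. mRNA induction over DMSO is measured by capillary electrophoresis.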

Sequence of Oxysterols receptor LXR-beta (Homo sapiens) (P55055 whole entry, looked up, the tested form may be a part): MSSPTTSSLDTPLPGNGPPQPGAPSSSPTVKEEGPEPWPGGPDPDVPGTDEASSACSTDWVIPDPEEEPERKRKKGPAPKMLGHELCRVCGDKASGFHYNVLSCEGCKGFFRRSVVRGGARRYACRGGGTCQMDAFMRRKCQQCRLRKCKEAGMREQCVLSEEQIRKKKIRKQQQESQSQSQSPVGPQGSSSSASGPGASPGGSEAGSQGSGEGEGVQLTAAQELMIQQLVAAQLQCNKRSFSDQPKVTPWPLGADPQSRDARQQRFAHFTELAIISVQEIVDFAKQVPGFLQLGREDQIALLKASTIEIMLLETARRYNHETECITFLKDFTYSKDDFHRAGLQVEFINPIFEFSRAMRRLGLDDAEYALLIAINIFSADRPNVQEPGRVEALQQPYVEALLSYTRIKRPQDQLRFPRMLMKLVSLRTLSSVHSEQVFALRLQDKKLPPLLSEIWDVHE
Sequence of X-box-binding protein 1 (Homo sapiens) (P17861 whole entry, looked up): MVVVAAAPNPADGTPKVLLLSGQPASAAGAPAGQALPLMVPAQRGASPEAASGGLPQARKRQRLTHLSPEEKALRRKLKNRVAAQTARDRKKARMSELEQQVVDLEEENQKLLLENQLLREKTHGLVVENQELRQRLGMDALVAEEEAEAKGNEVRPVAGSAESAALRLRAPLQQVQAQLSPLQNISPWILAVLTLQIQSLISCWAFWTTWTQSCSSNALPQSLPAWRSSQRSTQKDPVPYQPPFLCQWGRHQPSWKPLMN
Sequence of Oxysterols receptor LXR-alpha (Homo sapiens) (Q13133 whole entry, looked up, the tested form may be a part): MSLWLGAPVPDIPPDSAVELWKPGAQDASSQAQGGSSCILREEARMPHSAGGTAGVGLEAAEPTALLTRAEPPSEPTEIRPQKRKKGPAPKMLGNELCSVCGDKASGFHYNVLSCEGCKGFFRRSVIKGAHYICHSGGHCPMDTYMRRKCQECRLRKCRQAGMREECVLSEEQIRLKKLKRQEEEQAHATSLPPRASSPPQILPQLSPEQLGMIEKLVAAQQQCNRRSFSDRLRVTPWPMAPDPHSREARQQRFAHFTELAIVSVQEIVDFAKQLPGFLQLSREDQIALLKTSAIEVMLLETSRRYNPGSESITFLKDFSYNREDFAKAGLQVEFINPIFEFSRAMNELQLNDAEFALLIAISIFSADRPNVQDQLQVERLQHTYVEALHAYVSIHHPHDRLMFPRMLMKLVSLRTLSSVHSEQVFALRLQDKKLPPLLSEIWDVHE
Sequence of Glucocorticoid receptor (Homo sapiens) (P04150 whole entry, looked up, the tested form may be a part): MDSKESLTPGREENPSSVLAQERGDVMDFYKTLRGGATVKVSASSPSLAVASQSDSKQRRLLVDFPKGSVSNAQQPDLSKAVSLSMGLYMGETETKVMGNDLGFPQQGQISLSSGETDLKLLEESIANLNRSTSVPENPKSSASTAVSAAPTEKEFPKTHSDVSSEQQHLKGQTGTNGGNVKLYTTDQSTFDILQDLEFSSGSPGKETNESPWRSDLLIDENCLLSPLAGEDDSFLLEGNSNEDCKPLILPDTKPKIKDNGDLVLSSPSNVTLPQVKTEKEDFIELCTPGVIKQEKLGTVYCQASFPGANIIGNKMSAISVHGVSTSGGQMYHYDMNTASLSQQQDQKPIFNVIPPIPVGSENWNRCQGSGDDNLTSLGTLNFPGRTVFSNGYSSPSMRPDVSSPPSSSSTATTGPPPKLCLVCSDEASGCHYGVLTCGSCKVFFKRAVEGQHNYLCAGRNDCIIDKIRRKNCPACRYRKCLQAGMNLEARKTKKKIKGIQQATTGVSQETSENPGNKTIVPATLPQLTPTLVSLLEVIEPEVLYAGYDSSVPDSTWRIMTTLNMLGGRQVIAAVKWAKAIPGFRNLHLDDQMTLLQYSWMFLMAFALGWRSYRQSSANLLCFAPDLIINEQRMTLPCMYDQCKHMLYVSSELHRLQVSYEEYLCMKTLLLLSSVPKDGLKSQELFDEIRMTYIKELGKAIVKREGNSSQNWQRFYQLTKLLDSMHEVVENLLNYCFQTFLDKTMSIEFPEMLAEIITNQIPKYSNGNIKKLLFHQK
Sequence of Nuclear receptor subfamily 1 group I member 3 (Homo sapiens) (Q14994 whole entry, looked up, the tested form may be a part): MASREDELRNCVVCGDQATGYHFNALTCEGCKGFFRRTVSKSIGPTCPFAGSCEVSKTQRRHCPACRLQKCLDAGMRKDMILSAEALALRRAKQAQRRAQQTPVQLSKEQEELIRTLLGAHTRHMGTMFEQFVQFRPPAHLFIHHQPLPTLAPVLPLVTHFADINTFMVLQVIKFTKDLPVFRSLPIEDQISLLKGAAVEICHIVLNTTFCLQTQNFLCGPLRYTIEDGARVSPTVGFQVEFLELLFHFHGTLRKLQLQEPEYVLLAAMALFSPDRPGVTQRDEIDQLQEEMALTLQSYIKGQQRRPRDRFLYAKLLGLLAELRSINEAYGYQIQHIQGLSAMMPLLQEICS

For the compound `CC(=[OH+])/C=C(/C)[O-].CC(=[OH+])/C=C(/C)[O-].CC(=[OH+])/C=C(/C)[O-].[Al]`, the compound was classed as inactive in assay [1], in assay [2], in assay [3], in assay [4], in [5] and in [6]. Also, the compound was called inactive in assay [7], in assay [8], in assay [9], in assay [10], in assay [11] and in assay [12].
With `ClCCBr`, the compound was called inactive in [1], in assay [2], in assay [3], in [4], in assay [5] and in assay [6]. Besides, the compound was classed as inactive in assay [7], in [13], in [14], in assay [15], in [9] and in assay [11]. In addition, in assay [16], the compound was classed as inactive.
In the case of `CC1(C)CCC(Cc2ccc(Cl)cc2)C1(O)Cn1cncn1` (stereo not drawn), the call in [1], in assay [2], in assay [4], in [5], in assay [6] and in [7] was inactive. Moreover, the compound was classed as inactive in [15], in [9], in assay [10], in assay [11], in assay [16] and in assay [12]. The AC50 is 9.3 µM (active) in [3], 17.7 µM (active) in assay [8] and 5.3 µM (active) in [14].
For `Cc1ccccc1C(=O)Nc1cccc(OC(C)C)c1`, the result in assay [1], in assay [2], in [3], in assay [5], in assay [6] and in [7] was inactive. Further, the outcome in assay [9], in assay [17], in [10], in [18], in [16] and in [12] was inactive.
For `COP(=S)(OC)Oc1ccc(S(=O)(=O)N(C)C)cc1`, the call in assay [1], in [2], in assay [3], in [4], in assay [5] and in assay [6] was inactive. In addition, the result in [7], in assay [14], in [15], in [9], in assay [17] and in [10] was inactive. Besides, the result in assay [16] and in assay [12] was inactive. Besides, in assay [8], the AC50 was 38.8 µM (active).
As to `CCCCOCCOC(C)=O`, the result in assay [1], in assay [2], in [3], in assay [4], in assay [5] and in assay [6] was inactive. Further, the compound was classed as inactive in assay [7], in assay [8], in assay [15], in assay [9], in assay [10] and in assay [11]. Also, the compound was called inactive in [16].
Turning to `BrCCBr`, the compound was called inactive in assay [1], in assay [2], in assay [3], in assay [4], in assay [5] and in assay [6]. In addition, the result in [7], in assay [8], in assay [13], in assay [15], in [9] and in assay [10] was inactive. Also, the compound was classed as inactive in assay [11], in assay [18], in [16] and in assay [12].
For `C[C@H]1O[C@@H](O[C@H]2[C@@H](O)C[C@H](O[C@H]3[C@@H](O)C[C@H](O[C@H]4CC[C@@]5(C)[C@H](CC[C@@H]6[C@@H]5CC[C@]5(C)[C@@H](C7=CC(=O)OC7)CC[C@]65O)C4)O[C@@H]3C)O[C@@H]2C)C[C@H](O)[C@@H]1O`, the outcome in assay [1], in assay [5], in [7], in assay [8], in [14] and in assay [12] was inactive. In addition, the AC50 is 3.3 µM (active) in [2], 7.83 µM (active) in assay [3], 0.0564 µM (active) in assay [6] and 0.497 µM (active) in assay [9].
Take `COC[C@H](C)N(C(=O)CCl)c1c(C)csc1C`: the result in assay [1], in assay [2], in [3], in assay [4], in assay [5] and in assay [6] was inactive. Further, the result in [7], in [14], in assay [15], in assay [9] and in assay [12] was inactive. Also, the half-maximal activity concentration (AC50) in assay [8] is 47.3 µM (active).
